# Laboratory results as given in article PMC12864922, “TDP-43 directly inhibits mRNA accumulation in neurites through modulation of mRNA stability”.
# The full ranking holds about 9,900 sequences; the median of “r (bound/input frequency ratio)” is about 0.7, and the highest 2% start at about 6.5. The full list was thinned out, with the highest values kept by preference.
# B1: ENSMUSG00000028439.185|Fam219a|1:16;18:35;45:52 (ssRNA)
# RNA: GGGAGUUCUACAGUCCGACGAUCGCUUCGAUAUCCGCAUGCUAACACACAUACACACACCCACACACACACACACACAUGUACCCGACACACACAUGAGCCUAUCUGUCCAGGGAACCAGAUUGGUGUCCGAGAUGAGGAAAUGGCUGUGGCCUGGGAAAUCAGUGAGAGGCCGCUUGGGAAUGAGAAUGCAGUGGACUGAAAGCACAGCCUGGCCAUCUGGAACCUGGGUUCUGGUCCCAGCCUCGGCAUUCUCCCUGAGCUCCUAAGCAAUUCCCAGGCUUCUCUAGGGCUUCAGUUCUCACUCUUGCGGUCGCACUAGUGUGGAAUUCUCGGGUGUCAAGG
# B2: ENSMUSG00000028439.187|Fam219a|6:23;33:40 (ssRNA)
# RNA: GGGAGUUCUACAGUCCGACGAUCGCUUCGAUAUCCGCAUGCUAUGUGCCACACACACACACACACAUGUACCCGACACACACAUGAGCCUAUCUGUCCAGGGAACCAGAUUGGUGUCCGAGAUGAGGAAAUGGCUGUGGCCUGGGAAAUCAGUGAGAGGCCGCUUGGGAAUGAGAAUGCAGUGGACUGAAAGCACAGCCUGGCCAUCUGGAACCUGGGUUCUGGUCCCAGCCUCGGCAUUCUCCCUGAGCUCCUAAGCAAUUCCCAGGCUUCUCUAGGGCUUCAGUUCUCACAACUGGAAAAUCUCUUGCGGUCGCACUAGUGUGGAAUUCUCGGGUGUCAAGG
# B3: ENSMUSG00000028439.188|Fam219a (ssRNA)
# RNA: GGGAGUUCUACAGUCCGACGAUCGCUUCGAUAUCCGCAUGCUAUGUGUGUGUGUGUGUGUUGUACCCGAGUGUGUGUUGAGCCUAUCUGUCCAGGGAACCAGAUUGGUGUCCGAGAUGAGGAAAUGGCUGUGGCCUGGGAAAUCAGUGAGAGGCCGCUUGGGAAUGAGAAUGCAGUGGACUGAAAGCACAGCCUGGCCAUCUGGAACCUGGGUUCUGGUCCCAGCCUCGGCAUUCUCCCUGAGCUCCUAAGCAAUUCCCAGGCUUCUCUAGGGCUUCAGUUCUCACAACUGGAAAAUAAAGAGCUCUUGCGGUCGCACUAGUGUGGAAUUCUCGGGUGUCAAGG
# B4: ENSMUSG00000028439.186|Fam219a (ssRNA)
# RNA: GGGAGUUCUACAGUCCGACGAUCGCUUCGAUAUCCGCAUGCUAUAUGUGUGUGCGUGUGUGUGUGUGUGUGUUGUACCCGAGUGUGUGUUGAGCCUAUCUGUCCAGGGAACCAGAUUGGUGUCCGAGAUGAGGAAAUGGCUGUGGCCUGGGAAAUCAGUGAGAGGCCGCUUGGGAAUGAGAAUGCAGUGGACUGAAAGCACAGCCUGGCCAUCUGGAACCUGGGUUCUGGUCCCAGCCUCGGCAUUCUCCCUGAGCUCCUAAGCAAUUCCCAGGCUUCUCUAGGGCUUCAGUUCUCACAACUGCUCUUGCGGUCGCACUAGUGUGGAAUUCUCGGGUGUCAAGG
# B5: ENSMUSG00000028439.184|Fam219a|6:22;24:41;51:58 (ssRNA)
# RNA: GGGAGUUCUACAGUCCGACGAUCGCUUCGAUAUCCGCAUGCUAUGUGCCACACACAUACACACACCCACACACACACACACACAUGUACCCGACACACACAUGAGCCUAUCUGUCCAGGGAACCAGAUUGGUGUCCGAGAUGAGGAAAUGGCUGUGGCCUGGGAAAUCAGUGAGAGGCCGCUUGGGAAUGAGAAUGCAGUGGACUGAAAGCACAGCCUGGCCAUCUGGAACCUGGGUUCUGGUCCCAGCCUCGGCAUUCUCCCUGAGCUCCUAAGCAAUUCCCAGGCUUCUCUAGGGCUUCAGCUCUUGCGGUCGCACUAGUGUGGAAUUCUCGGGUGUCAAGG
# B6: ENSMUSG00000061578.500|Ksr2|29:34;201:207 (ssRNA)
# RNA: GGGAGUUCUACAGUCCGACGAUCGCUUCGAUAUCCGCAUGCUACUCUGCCUCCCAAGUGCUGGGAUUAAAGCACACAACCACCAUUGCAAUCUUGAACUCUUGACCAAUAGAAAUCCUAGACUAGUGUUGCUAGGCAACUGACUGUAUUCAGGACACCCAGGGUGGGAGGUGGAUGGAGCUCUUGCCUAACACACACCAAGCCCCAAGUUCCAUCCCCAGUCCCACACAAACCAGAUAUGAUGCACACACCCUAUGUCCCCCACACACGAGAGAGCUGGAGGCAGGAGGAUCAGAAGUUCAGGCUCUUGCGGUCGCACUAGUGUGGAAUUCUCGGGUGUCAAGG
# B7: ENSMUSG00000028439.185|Fam219a (ssRNA)
# RNA: GGGAGUUCUACAGUCCGACGAUCGCUUCGAUAUCCGCAUGCUAUGUGUGUAUGUGUGUGCGUGUGUGUGUGUGUGUGUUGUACCCGAGUGUGUGUUGAGCCUAUCUGUCCAGGGAACCAGAUUGGUGUCCGAGAUGAGGAAAUGGCUGUGGCCUGGGAAAUCAGUGAGAGGCCGCUUGGGAAUGAGAAUGCAGUGGACUGAAAGCACAGCCUGGCCAUCUGGAACCUGGGUUCUGGUCCCAGCCUCGGCAUUCUCCCUGAGCUCCUAAGCAAUUCCCAGGCUUCUCUAGGGCUUCAGUUCUCACUCUUGCGGUCGCACUAGUGUGGAAUUCUCGGGUGUCAAGG
# B8: ENSMUSG00000061578.502|Ksr2|17:22;189:195 (ssRNA)
# RNA: GGGAGUUCUACAGUCCGACGAUCGCUUCGAUAUCCGCAUGCUAAGUGCUGGGAUUAAAGCACACAACCACCAUUGCAAUCUUGAACUCUUGACCAAUAGAAAUCCUAGACUAGUGUUGCUAGGCAACUGACUGUAUUCAGGACACCCAGGGUGGGAGGUGGAUGGAGCUCUUGCCUAACACACACCAAGCCCCAAGUUCCAUCCCCAGUCCCACACAAACCAGAUAUGAUGCACACACCCUAUGUCCCCCACACACGAGAGAGCUGGAGGCAGGAGGAUCAGAAGUUCAGGGCCAUCCUUAAUCUCUUGCGGUCGCACUAGUGUGGAAUUCUCGGGUGUCAAGG
# B9: ENSMUSG00000028439.184|Fam219a (ssRNA)
# RNA: GGGAGUUCUACAGUCCGACGAUCGCUUCGAUAUCCGCAUGCUAUGUGCGUGUGUGUAUGUGUGUGCGUGUGUGUGUGUGUGUGUUGUACCCGAGUGUGUGUUGAGCCUAUCUGUCCAGGGAACCAGAUUGGUGUCCGAGAUGAGGAAAUGGCUGUGGCCUGGGAAAUCAGUGAGAGGCCGCUUGGGAAUGAGAAUGCAGUGGACUGAAAGCACAGCCUGGCCAUCUGGAACCUGGGUUCUGGUCCCAGCCUCGGCAUUCUCCCUGAGCUCCUAAGCAAUUCCCAGGCUUCUCUAGGGCUUCAGCUCUUGCGGUCGCACUAGUGUGGAAUUCUCGGGUGUCAAGG
# B10: ENSMUSG00000028439.189|Fam219a (ssRNA)
# RNA: GGGAGUUCUACAGUCCGACGAUCGCUUCGAUAUCCGCAUGCUAUGUGUGUGUGUUGUACCCGAGUGUGUGUUGAGCCUAUCUGUCCAGGGAACCAGAUUGGUGUCCGAGAUGAGGAAAUGGCUGUGGCCUGGGAAAUCAGUGAGAGGCCGCUUGGGAAUGAGAAUGCAGUGGACUGAAAGCACAGCCUGGCCAUCUGGAACCUGGGUUCUGGUCCCAGCCUCGGCAUUCUCCCUGAGCUCCUAAGCAAUUCCCAGGCUUCUCUAGGGCUUCAGUUCUCACAACUGGAAAAUAAAGAGUAGCUGCUCUUGCGGUCGCACUAGUGUGGAAUUCUCGGGUGUCAAGG
# B11: ENSMUSG00000061578.501|Ksr2|23:28;195:201 (ssRNA)
# RNA: GGGAGUUCUACAGUCCGACGAUCGCUUCGAUAUCCGCAUGCUACUCCCAAGUGCUGGGAUUAAAGCACACAACCACCAUUGCAAUCUUGAACUCUUGACCAAUAGAAAUCCUAGACUAGUGUUGCUAGGCAACUGACUGUAUUCAGGACACCCAGGGUGGGAGGUGGAUGGAGCUCUUGCCUAACACACACCAAGCCCCAAGUUCCAUCCCCAGUCCCACACAAACCAGAUAUGAUGCACACACCCUAUGUCCCCCACACACGAGAGAGCUGGAGGCAGGAGGAUCAGAAGUUCAGGGCCAUCCUCUUGCGGUCGCACUAGUGUGGAAUUCUCGGGUGUCAAGG
# B12: ENSMUSG00000028439.187|Fam219a (ssRNA)
# RNA: GGGAGUUCUACAGUCCGACGAUCGCUUCGAUAUCCGCAUGCUAUGUGCGUGUGUGUGUGUGUGUGUUGUACCCGAGUGUGUGUUGAGCCUAUCUGUCCAGGGAACCAGAUUGGUGUCCGAGAUGAGGAAAUGGCUGUGGCCUGGGAAAUCAGUGAGAGGCCGCUUGGGAAUGAGAAUGCAGUGGACUGAAAGCACAGCCUGGCCAUCUGGAACCUGGGUUCUGGUCCCAGCCUCGGCAUUCUCCCUGAGCUCCUAAGCAAUUCCCAGGCUUCUCUAGGGCUUCAGUUCUCACAACUGGAAAAUCUCUUGCGGUCGCACUAGUGUGGAAUUCUCGGGUGUCAAGG
# Molecular target: TDP-43 (Homo sapiens, UniProt Q13148 1-414)
# Assay: RNA Bind-n-Seq with designed 260-mer pool; 25 mM Tris-HCl, 150 mM KCl, 3 mM MgCl2, BSA (printed 500 mg/mL), 20 units/mL SUPERase IN; pH not stated; 500 nM RNA pool, 1 h, 4 C; TDP-43 5, 50, 500 nM; high values mean tight binding
# Conditions: protein: recombinant; tags: SBP (GST cleaved off with PreScission; pGEX-GST-SBP)
# Outline: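 Binding (R) is the ratio of each oligo's mapped-read-normalized abundance in the bound fraction to its abundance in the input. To obtain it, SBP-tagged recombinant TDP-43 (5, 50 or 500 nM) on streptavidin beads was incubated with 500 nM of an in vitro-transcribed 260-nt 3′ UTR oligo pool for 1 h at 4 °C in 25 mM Tris-HCl, 150 mM KCl, 3 mM MgCl2, BSA and SUPERase IN. The RNA retained after washing was released with biotin, then reverse transcribed, amplified by PCR and sequenced.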
# TDP-43, sequence (Q13148 whole entry): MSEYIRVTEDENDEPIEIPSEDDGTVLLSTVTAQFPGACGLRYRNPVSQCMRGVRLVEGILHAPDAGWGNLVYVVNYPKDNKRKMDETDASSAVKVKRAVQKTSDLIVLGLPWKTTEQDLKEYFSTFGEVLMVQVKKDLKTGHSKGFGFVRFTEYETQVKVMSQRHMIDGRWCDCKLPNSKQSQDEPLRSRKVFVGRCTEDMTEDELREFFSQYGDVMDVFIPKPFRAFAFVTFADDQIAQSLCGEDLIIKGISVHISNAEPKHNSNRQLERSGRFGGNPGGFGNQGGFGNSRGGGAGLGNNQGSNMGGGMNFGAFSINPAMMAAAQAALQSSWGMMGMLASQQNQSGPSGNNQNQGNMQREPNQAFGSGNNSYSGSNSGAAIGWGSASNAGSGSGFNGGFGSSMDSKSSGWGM
row,Binder,binding signal
1,B1,2.5 R (bound/input frequency ratio)
2,B2,1.44 R (bound/input frequency ratio)
3,B3,4.17 R (bound/input frequency ratio)
4,B4,6.13 R (bound/input frequency ratio)
5,B5,2.43 R (bound/input frequency ratio)
6,B6,3.25 R (bound/input frequency ratio)
7,B7,7.73 R (bound/input frequency ratio)
8,B8,3.46 R (bound/input frequency ratio)
9,B9,7.33 R (bound/input frequency ratio)
10,B10,1.86 R (bound/input frequency ratio)
11,B11,6.59 R (bound/input frequency ratio)
12,B12,6.68 R (bound/input frequency ratio)
